Assays:
[1] = target: T1, Serine/threonine-protein kinase D2 (Homo sapiens) (UniProt Q9BZL6); conditions: at 1 µM;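 note: mean value of PRKD2 inhibition, from the GSK PKIS screening panel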
T1 sequence (whole entry): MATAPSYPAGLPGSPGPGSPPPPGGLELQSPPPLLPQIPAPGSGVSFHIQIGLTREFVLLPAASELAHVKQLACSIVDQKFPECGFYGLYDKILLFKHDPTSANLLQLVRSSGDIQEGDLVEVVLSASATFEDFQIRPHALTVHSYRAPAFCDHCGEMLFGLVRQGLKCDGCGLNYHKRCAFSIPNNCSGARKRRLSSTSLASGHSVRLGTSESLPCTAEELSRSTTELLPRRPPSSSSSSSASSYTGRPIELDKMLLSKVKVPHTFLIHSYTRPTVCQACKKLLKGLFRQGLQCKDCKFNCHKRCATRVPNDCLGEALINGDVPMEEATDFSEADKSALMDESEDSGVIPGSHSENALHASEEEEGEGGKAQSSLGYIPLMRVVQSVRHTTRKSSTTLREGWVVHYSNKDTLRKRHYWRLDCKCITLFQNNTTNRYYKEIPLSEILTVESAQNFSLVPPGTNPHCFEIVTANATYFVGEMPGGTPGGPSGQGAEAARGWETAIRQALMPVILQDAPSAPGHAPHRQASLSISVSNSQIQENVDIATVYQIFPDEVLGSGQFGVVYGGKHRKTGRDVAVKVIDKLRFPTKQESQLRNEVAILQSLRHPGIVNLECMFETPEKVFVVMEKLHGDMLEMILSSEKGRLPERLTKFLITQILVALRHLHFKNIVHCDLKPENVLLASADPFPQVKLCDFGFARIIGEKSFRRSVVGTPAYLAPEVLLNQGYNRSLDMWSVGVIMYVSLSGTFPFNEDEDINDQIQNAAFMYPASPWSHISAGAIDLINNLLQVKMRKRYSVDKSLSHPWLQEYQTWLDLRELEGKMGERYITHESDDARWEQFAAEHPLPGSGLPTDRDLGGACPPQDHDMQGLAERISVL

[2] = target: T2, Serine/threonine-protein kinase D3 (Homo sapiens) (UniProt O94806); conditions: at 0.1 µM
T2 sequence (whole entry): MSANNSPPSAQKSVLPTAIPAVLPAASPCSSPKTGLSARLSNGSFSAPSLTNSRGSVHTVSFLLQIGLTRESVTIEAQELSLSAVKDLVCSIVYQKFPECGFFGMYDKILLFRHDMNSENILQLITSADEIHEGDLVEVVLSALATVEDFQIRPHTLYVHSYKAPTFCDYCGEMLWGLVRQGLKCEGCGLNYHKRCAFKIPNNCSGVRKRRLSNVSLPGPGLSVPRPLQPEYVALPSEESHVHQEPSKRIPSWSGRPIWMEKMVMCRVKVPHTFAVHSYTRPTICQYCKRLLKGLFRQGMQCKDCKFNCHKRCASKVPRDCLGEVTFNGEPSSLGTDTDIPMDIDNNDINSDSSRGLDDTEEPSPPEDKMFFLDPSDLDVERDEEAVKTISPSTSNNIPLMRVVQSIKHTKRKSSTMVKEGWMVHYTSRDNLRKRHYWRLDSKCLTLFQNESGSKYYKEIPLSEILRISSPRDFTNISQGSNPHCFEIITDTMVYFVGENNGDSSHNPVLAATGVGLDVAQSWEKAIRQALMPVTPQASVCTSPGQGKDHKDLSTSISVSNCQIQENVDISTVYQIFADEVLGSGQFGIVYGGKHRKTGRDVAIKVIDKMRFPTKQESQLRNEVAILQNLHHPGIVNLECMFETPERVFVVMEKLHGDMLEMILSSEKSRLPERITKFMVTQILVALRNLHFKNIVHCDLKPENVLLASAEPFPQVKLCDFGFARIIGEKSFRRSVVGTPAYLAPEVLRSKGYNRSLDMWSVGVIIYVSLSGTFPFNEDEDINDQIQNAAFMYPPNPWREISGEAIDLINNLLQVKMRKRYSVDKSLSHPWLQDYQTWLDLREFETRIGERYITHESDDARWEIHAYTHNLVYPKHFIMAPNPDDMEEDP

[3] = target: T2, Serine/threonine-protein kinase D3 (Homo sapiens); conditions: at 1 µM
[4] = target: T3, cGMP-dependent protein kinase 1 (Homo sapiens) (UniProt Q13976); conditions: at 0.1 µM
T3 sequence (whole entry): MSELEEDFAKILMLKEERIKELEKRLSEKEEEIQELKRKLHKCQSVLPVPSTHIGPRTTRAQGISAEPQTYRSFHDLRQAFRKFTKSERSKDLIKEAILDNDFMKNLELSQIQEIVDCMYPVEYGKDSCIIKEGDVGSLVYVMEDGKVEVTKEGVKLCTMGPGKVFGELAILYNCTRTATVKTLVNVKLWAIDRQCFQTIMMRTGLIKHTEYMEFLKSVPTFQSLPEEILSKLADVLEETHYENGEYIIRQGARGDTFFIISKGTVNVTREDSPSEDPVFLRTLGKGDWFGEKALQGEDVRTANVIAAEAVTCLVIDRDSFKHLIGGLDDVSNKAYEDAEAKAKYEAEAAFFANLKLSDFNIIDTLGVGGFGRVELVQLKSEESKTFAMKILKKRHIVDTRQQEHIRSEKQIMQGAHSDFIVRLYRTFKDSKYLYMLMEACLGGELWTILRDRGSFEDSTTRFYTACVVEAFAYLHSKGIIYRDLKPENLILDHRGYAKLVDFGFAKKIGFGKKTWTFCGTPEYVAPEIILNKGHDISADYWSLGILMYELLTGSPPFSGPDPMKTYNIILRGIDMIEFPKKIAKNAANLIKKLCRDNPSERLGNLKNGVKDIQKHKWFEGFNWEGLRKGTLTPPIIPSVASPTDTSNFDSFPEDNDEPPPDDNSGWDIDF

[5] = target: T3, cGMP-dependent protein kinase 1 (Homo sapiens); conditions: at 1 µM
[6] = target: T4, cGMP-dependent protein kinase 2 (Homo sapiens) (UniProt Q13237); conditions: at 0.1 µM
T4 sequence (whole entry): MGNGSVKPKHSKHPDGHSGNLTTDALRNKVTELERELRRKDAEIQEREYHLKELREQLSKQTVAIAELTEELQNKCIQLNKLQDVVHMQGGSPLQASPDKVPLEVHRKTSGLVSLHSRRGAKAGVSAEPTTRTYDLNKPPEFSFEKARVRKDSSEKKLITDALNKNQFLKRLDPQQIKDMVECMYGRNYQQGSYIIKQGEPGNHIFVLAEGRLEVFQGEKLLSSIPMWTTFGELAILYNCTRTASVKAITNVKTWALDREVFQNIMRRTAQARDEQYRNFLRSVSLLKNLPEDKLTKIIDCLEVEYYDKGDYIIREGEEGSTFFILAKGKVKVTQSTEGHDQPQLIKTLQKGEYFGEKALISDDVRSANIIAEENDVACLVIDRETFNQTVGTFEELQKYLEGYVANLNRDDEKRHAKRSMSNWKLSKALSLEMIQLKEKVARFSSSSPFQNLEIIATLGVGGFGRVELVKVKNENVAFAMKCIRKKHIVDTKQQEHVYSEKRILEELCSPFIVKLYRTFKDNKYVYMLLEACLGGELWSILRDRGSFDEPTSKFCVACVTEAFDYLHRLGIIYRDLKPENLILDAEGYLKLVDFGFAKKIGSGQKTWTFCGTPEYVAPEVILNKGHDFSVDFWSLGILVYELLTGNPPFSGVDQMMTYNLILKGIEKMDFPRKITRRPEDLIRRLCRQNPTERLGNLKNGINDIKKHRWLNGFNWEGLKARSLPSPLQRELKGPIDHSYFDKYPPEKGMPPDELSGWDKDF

[7] = target: T4, cGMP-dependent protein kinase 2 (Homo sapiens); conditions: at 1 µM
[8] = target: T5, cAMP-dependent protein kinase catalytic subunit PRKX (Homo sapiens) (UniProt P51817); conditions: at 0.1 µM
T5 sequence (whole entry): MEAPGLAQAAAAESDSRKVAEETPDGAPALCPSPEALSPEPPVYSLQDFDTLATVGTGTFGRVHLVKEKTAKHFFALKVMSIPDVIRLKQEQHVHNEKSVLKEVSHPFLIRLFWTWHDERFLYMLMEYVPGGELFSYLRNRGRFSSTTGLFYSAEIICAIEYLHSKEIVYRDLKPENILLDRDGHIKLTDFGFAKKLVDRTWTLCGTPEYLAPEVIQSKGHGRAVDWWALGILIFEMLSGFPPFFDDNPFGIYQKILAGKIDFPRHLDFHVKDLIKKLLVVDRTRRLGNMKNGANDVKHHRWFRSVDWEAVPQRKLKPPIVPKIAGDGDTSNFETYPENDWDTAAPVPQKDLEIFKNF

[9] = target: T5, cAMP-dependent protein kinase catalytic subunit PRKX (Homo sapiens); conditions: at 1 µM
[10] = target: Rho-associated protein kinase 1 (Homo sapiens) (UniProt Q13464); conditions: at 0.1 µM
[11] = target: Rho-associated protein kinase 1 (Homo sapiens) (UniProt Q13464); conditions: at 1 µM
[12] = target: Rho-associated protein kinase 2 (Homo sapiens) (UniProt O75116); conditions: at 0.1 µM
[13] = target: Rho-associated protein kinase 2 (Homo sapiens) (UniProt O75116); conditions: at 1 µM
[14] = target: Ribosomal protein S6 kinase alpha-1 (Homo sapiens) (UniProt Q15418); conditions: at 0.1 µM
[15] = target: Ribosomal protein S6 kinase alpha-1 (Homo sapiens) (UniProt Q15418); conditions: at 1 µM
[16] = target: Ribosomal protein S6 kinase alpha-3 (Homo sapiens) (UniProt P51812); conditions: at 0.1 µM
[17] = target: Ribosomal protein S6 kinase alpha-3 (Homo sapiens) (UniProt P51812); conditions: at 1 µM
[18] = target: Ribosomal protein S6 kinase alpha-2 (Homo sapiens) (UniProt Q15349); conditions: at 0.1 µM
[19] = target: Ribosomal protein S6 kinase alpha-2 (Homo sapiens) (UniProt Q15349); conditions: at 1 µM
[20] = target: Ribosomal protein S6 kinase alpha-6 (Homo sapiens) (UniProt Q9UK32); conditions: at 0.1 µM;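 note: reported value is the mean inhibition of RSK4, from the GSK PKIS kinase inhibitor screen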

Ribosomal protein S6 kinase alpha-3 (Homo sapiens), sequence (P51812 whole entry): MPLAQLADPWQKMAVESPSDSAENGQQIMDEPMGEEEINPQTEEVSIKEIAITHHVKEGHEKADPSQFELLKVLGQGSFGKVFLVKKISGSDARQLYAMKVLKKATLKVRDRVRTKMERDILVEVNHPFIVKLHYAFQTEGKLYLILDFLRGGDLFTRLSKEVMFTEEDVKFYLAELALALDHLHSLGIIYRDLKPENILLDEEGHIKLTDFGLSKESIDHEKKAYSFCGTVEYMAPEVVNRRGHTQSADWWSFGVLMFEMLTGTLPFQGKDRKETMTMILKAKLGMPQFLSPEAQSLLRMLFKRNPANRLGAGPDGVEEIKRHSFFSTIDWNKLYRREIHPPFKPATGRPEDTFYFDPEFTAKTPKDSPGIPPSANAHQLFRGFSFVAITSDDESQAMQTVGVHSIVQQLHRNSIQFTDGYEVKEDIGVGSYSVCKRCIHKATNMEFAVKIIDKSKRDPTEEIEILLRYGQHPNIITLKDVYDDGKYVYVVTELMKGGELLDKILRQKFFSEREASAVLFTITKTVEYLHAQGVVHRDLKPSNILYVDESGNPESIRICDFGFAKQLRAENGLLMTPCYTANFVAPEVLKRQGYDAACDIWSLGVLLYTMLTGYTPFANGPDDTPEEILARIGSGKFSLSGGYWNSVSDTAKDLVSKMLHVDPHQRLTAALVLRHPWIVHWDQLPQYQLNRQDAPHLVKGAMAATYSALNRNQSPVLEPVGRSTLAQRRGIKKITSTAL
Ribosomal protein S6 kinase alpha-1 (Homo sapiens), sequence (Q15418 whole entry): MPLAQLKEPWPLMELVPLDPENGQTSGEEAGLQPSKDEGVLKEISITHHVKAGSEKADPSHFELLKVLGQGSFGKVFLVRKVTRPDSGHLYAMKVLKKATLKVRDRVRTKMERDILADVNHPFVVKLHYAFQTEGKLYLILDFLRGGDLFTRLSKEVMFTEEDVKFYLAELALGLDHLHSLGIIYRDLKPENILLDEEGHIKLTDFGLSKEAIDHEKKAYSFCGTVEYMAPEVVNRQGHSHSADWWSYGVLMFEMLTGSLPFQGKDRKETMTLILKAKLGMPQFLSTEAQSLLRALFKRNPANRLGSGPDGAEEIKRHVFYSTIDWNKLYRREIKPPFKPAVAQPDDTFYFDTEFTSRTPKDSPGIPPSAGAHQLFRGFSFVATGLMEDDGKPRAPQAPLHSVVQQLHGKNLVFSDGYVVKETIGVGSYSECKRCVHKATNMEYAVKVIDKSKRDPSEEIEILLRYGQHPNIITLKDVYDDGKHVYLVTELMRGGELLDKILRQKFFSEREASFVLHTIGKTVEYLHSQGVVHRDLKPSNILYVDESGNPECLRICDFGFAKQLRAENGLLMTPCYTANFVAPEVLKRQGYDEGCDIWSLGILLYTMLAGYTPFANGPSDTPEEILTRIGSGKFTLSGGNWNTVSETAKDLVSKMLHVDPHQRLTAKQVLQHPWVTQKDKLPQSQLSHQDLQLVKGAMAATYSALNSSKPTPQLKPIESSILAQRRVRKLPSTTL
Rho-associated protein kinase 2 (Homo sapiens), sequence (O75116 whole entry, looked up): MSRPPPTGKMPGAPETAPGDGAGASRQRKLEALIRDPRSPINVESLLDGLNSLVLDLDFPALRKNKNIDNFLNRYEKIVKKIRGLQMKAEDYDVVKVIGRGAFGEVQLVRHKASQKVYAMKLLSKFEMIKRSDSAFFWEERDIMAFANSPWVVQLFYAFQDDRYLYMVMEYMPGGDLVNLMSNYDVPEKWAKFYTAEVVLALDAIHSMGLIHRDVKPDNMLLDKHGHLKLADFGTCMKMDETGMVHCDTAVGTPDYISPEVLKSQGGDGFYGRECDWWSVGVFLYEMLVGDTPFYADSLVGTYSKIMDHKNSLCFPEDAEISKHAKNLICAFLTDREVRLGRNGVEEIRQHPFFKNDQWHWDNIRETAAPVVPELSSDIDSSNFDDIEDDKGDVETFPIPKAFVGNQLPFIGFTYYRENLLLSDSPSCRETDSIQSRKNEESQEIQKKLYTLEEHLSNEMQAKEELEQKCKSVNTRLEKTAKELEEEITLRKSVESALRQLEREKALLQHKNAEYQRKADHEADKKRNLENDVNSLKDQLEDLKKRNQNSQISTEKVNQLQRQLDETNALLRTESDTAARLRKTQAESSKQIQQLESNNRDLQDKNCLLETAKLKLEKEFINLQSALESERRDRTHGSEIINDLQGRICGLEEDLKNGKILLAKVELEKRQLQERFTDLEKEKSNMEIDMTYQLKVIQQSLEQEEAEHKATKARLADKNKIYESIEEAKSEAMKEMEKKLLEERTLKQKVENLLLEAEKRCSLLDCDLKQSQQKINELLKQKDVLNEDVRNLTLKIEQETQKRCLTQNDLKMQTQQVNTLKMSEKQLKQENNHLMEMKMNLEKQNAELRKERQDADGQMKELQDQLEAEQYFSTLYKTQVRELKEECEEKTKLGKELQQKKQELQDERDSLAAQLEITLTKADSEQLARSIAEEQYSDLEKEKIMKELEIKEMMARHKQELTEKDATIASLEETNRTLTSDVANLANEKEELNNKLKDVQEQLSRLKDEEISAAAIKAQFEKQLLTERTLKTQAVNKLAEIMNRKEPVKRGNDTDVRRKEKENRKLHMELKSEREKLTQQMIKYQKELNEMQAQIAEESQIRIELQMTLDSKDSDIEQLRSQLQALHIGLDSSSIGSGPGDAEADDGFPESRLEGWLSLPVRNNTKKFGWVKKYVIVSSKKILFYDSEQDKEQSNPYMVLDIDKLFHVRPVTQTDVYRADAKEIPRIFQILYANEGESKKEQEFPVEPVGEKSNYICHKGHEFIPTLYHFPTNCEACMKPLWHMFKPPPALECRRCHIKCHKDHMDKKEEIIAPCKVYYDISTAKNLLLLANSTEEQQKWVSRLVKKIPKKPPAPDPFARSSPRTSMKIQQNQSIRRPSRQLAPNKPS
Ribosomal protein S6 kinase alpha-2 (Homo sapiens), sequence (Q15349 whole entry): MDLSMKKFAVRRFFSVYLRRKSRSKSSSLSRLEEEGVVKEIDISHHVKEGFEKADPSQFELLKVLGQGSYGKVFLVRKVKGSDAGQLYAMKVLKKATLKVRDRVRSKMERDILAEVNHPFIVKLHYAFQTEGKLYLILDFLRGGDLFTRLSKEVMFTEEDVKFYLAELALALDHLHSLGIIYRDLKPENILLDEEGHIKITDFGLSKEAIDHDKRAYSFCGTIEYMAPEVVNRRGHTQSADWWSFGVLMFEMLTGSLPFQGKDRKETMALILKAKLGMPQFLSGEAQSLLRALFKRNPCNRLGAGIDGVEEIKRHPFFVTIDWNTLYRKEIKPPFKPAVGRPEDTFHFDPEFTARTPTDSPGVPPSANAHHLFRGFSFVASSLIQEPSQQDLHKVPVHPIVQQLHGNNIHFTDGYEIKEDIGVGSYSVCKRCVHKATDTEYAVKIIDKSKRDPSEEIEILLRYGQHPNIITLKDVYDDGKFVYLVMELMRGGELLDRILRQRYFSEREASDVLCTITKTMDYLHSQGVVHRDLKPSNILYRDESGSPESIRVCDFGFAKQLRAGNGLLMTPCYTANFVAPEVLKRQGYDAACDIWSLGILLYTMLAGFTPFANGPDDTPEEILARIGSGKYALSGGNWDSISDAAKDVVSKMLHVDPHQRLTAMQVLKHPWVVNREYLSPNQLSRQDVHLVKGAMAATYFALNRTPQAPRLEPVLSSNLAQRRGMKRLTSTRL
Rho-associated protein kinase 1 (Homo sapiens), sequence (Q13464 2-1354 limits assumed): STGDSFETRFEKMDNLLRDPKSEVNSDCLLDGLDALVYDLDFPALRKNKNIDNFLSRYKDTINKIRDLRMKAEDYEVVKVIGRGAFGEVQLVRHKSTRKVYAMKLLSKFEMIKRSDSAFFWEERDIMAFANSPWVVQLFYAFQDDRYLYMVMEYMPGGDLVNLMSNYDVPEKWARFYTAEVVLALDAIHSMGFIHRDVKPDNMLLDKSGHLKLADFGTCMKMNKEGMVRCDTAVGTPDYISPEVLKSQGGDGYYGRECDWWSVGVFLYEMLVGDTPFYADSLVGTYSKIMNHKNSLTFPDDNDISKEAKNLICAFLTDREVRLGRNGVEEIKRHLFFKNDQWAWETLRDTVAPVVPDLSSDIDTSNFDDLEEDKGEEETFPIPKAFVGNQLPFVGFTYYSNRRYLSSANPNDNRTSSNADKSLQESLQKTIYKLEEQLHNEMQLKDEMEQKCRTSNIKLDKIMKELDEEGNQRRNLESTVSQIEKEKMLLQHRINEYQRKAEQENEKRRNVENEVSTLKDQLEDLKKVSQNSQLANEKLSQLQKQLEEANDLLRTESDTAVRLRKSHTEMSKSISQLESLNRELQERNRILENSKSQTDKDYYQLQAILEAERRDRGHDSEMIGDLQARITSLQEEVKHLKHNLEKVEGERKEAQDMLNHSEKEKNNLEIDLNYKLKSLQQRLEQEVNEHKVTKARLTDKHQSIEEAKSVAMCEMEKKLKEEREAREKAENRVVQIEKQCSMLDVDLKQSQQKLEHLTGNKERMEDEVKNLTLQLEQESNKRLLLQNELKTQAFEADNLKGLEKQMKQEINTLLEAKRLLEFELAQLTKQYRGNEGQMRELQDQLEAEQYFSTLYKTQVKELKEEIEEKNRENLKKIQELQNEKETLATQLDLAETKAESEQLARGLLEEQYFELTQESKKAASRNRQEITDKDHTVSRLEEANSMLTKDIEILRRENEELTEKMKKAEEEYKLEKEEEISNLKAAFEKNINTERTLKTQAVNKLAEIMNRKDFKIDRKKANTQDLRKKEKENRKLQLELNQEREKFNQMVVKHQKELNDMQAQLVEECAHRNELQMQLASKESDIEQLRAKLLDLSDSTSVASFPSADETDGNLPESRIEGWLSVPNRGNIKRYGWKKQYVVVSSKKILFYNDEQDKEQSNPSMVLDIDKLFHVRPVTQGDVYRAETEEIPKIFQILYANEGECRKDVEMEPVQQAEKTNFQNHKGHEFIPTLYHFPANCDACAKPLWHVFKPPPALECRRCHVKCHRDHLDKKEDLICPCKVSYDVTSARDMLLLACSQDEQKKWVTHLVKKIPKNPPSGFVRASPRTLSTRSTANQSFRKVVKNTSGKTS

Structure (SMILES)	inhibition [1] [%]	inhibition [2] [%]	inhibition [3] [%]	inhibition [4] [%]	inhibition [5] [%]	inhibition [6] [%]	inhibition [7] [%]	inhibition [8] [%]	inhibition [9] [%]	inhibition [10] [%]	inhibition [11] [%]	inhibition [12] [%]	inhibition [13] [%]	inhibition [14] [%]	inhibition [15] [%]	inhibition [16] [%]	inhibition [17] [%]	inhibition [18] [%]	inhibition [19] [%]	inhibition [20] [%]
CCn1cc(-c2ccnc3[nH]ccc23)c(-c2cccc(NC(=O)Nc3ccc(OCc4ccccc4)cc3)c2)n1	2.85	1.53	4.36	2.12	1.15	2.48	1.43	4.18	4.31	-1.8	-1.44	1.34	15.9	-1.5	1.29	1.34	1.78	-0.02	0.38	-1.3
COc1ccc(CNC(=O)c2ccc(-c3cc(-c4nnc(C)o4)ccc3C)cc2)cc1	1.08	0.4	0.26	3.61	3.68	2.93	4.96	3.88	6.21	2.49	2.35	4.11	9.48	3.72	8.08	2.12	5.75	0.39	0.4	0.98
CS(=O)(=O)CCNCc1coc(-c2ccc3ncnc(Nc4ccc(OCc5ccccc5)cc4)c3c2)c1	2.1	2.3	3.06	1.72	3.25	1.73	3.41	1.12	0.96	0.65	1.33	1.66	1.35	2.08	2.82	2.71	3.03	3.38	3.14	2.43
Fc1ccc(-c2nn3ccccc3c2-c2ccncc2)cc1	5.87	3.07	4.89	3.89	5.24	2.4	3.57	1.41	3.65	5.05	4.95	5.66	3.03	1.48	4.42	1.87	3.24	0.67	1.19	1.1
Fc1cccc(COc2ccc(Nc3ncnc4sc(-c5ccco5)cc34)cc2Cl)c1	2.52	5.28	4.41	2.93	1.81	1.59	-0.65	2.01	2.86	2.54	2.72	3.35	4.12	2.09	2.91	1.55	3.12	2.51	2.48	1.33
Cc1cccc2c1NC(=O)/C2=N\Nc1ccc(S(N)(=O)=O)cc1	3.1	3.5	3.85	0.72	2.94	3.15	3.38	1.15	2.2	1.31	2.1	3.93	1.59	1.09	1.6	0.33	1.26	1.69	2.49	1.43
NC(=O)c1sc(-n2cnc3ccc(C(F)(F)F)cc32)cc1OCc1ccccc1Br	4.08	4.03	3.94	3.55	8.39	2.01	5.42	3.81	8.33	0.45	3.95	2.8	4.98	2.63	4.25	0.56	2.48	0.97	3.47	0.36
FC(F)(F)c1cccc(-c2nn3ncccc3c2-c2ccnc(Nc3ccc4c(c3)OCCO4)n2)c1	49	6.61	47.2	0.41	2.81	0.46	3.03	0.27	-1.55	0	2.47	0	1.32	1.14	5.1	-0.79	-1.39	1.2	2.46	1.4
Nc1nc(-c2cccc(Cl)c2)c(-c2ccc3ncccc3n2)s1	40.1	7.77	33.1	2.8	5.63	1.78	4.96	3.46	5.88	1.58	1.91	4.39	7.84	3.03	9.16	1.82	4.8	3.04	2.74	1.97
Nc1nc(-c2ccc(F)cc2)c(-c2ccc3ncccc3n2)s1	51.9	8.64	41.8	0.69	4.97	2.78	4.3	2.61	3.14	0.86	2.11	4.08	5.66	3.54	7.04	1.7	3.18	1.93	3.03	1.18
CC(=O)NCc1cccc(C#Cc2cncnc2Nc2ccc(OCc3cccc(F)c3)c(Cl)c2)c1	2.16	1.12	1.92	1.14	1.95	1.31	2.28	1.14	2.2	0.02	2.63	3.83	3.71	0.02	0.7	0.76	1.97	1.51	1.36	0.19
CNC(=O)c1cncc(/C=C/c2ccccc2Cl)c1	-1.08	0.25	-0.83	1.15	2.29	2.05	2.68	1.22	2.62	0.5	1.5	3.13	6.36	0.85	2.91	1.15	1.38	-0.36	-1.02	0.95
